In the library only some 19% were active in any assay of this set; here they are far more common.
IL-1B inflam inh: inhibitors of inflammasome signaling (IL-1 beta secretion); activity change, % at 57.5 µM; 360,000 compounds, 4.7% hits; AID 743279; THP-1 LPS/ATP IL-1B secretion, AlphaLISA, 16 h; stronger effect = lower value; in the data active = activity change below about -50%; inconclusive = mostly about -30% to -49%
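Secreted IL-1B measured by AlphaLISA bead assay after 16 h compound exposure of THP-1 cells; compounds (final up to 57.5 uM) added 1 h before LPS (250 ng/mL) and ATP (1.25 mM) stimulation; lower signal means less secretion.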
TDP1 cell noCPT: qHTS for Inhibitors of human tyrosyl-DNA phosphodiesterase 1 (TDP1): qHTS in cells in absence of CPT. DT40 Tdp1-/- hTDP1 cells, no CPT, ATP luminescence, 48 h. Potency, µM (top dose mostly 46.2 µM), for inactives: top-dose activity change, negative = growth inhibition, usual class: inhibitors. 420,000 compounds, 15% hits. AID 686978, 2013; also: potency is read from the fitted curve at half-maximal effect; nearly all actives have a fitted effect of over 55% in size
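Stably hTDP1-transfected Tdp1-null chicken DT40 cells were treated with library compounds minus camptothecin and grown for at least 48 hr at 37 °C, after which cellular ATP was quantified by luminescence.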
HT1080 IDH1KD tx: toxicity to HT-1080 IDH1 knockdown cells (counter line); HT-1080 IDH1 knockdown viability, ATP luminescence, 48 h; Potency, µM (top dose mostly 46.1 µM), for the others: top-dose activity, negative = toxicity, actives largely listed as cytotoxic; 360,000 compounds, 2% hits;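 also: potency is read from the fitted curve at half-maximal effect; 0% = DMSO wells and -100% = cell-free medium wells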
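HT-1080-IDH1KD cells (IDH1 knocked down), 750/well in RPMI with 5% FBS, treated with compound 48 h at 37 degrees C. Viability by CellTiter-Glo luminescence, normalised to DMSO and no-cell wells; concentration-response curves classed.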
DT40 TDP1 CPT: growth inhibition of DT40 Tdp1-/-;hTDP1 cells with camptothecin (screen for TDP1 inhibitors); chicken DT40 Tdp1-/-;hTDP1 cells + 20 nM CPT, ATP luminescence, 48 h; Potency, µM (series often up to 46.2 µM), inactives show at the highest dose activity change, negative = growth inhibition, most hits filed as inhibitors; 420,000 compounds, 12% hits; AID 686979; also: potency is read from the fitted curve at half-maximal effect; nearly all actives have a fitted effect of over 55% in size
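Chicken DT40 Tdp1-/- cells complemented with human TDP1, 400 cells/well, exposed to compounds plus 20 nM camptothecin for at least 48 h at 37 C; viability read as ATP content by CellTiter-Glo luminescence.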
HT1080-NT tox: kills 2HG-producing HT-1080-NT fibrosarcoma cells | Potency, µM (highest dose often 46.1 µM), for inactives: at the top dose activity, negative = less viability, hits mostly cytotoxic | HT-1080-NT fibrosarcoma viability, CellTiter-Glo ATP luminescence, 48 h | 360,000 compounds, 1.6% hits | AID 686970;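 also: NT is the 2HG producing partner of a matched IDH1 knockdown line; potency is read from the fitted curve at half-maximal effect; 0% = DMSO-treated cells and -100% = media-only wells without cells; nearly all actives have a fitted effect of over 55% in size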
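Read-out is CellTiter-Glo luminescence after 10 minutes at room temperature, following 48 hours' compound treatment of HT-1080-NT cells (750 cells/well, RPMI, 5% FBS, 37 degrees C).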
* = called active by the depositor; i = inactive; ? = inconclusive; . = no result shown; [ ] = remark or other dose. Unless noted, calls follow the shape of the dose curve; as a rule, active = well fitted curve in the direction sought with a large enough effect; inconclusive = small, poorly fitted or top-dose-only effect, or another doubt; inactive = no such curve, though single readings can be large; an effect the other way counts as inactive or inconclusive. Unless noted, % is scaled to controls: 0 for no effect and ±100 for the full control effect.

SMILES	IL-1B inflam inh	TDP1 cell noCPT	HT1080 IDH1KD tx	DT40 TDP1 CPT	HT1080-NT tox
CC(=O)N1CCc2cc(S(=O)(=O)C(C)CC(=O)Nc3ccc(OC(F)(F)F)cc3)ccc21 (centres undefined)	20	?	-18%	21µM*	-8%
C=CCOn1c(=O)c(-c2cc3ccccc3o2)[n+]([O-])c2ccccc21	28	18µM*	-6%	-77%	-17%
COc1ccccc1CNC(=O)CCS(=O)(=O)c1ccc2c(c1)CC(C)N2C(=O)C1CC1 (centres undefined)	-11	23µM*	5%	21µM*	6%
CCN(C(=O)CN1CCN(c2ccccc2F)CC1)c1c(N)n(Cc2ccccc2)c(=O)[nH]c1=O	-6	6%	0%	0%	18%
CCCN(CCC)c1nc2ccccc2nc1C(C#N)C(=O)OC(C)COC (centres undefined)	-51*	23µM*	-3%	23µM*	-18%
O=C(Nc1ccccc1)c1cccc(N2C(=O)C3C4C=CC(C5CC45)C3C2=O)c1 (centres undefined)	-55*	?	-1%	-1%	-21%
Cc1ccc[n+](CC2OCc3ccccc3CO2)c1	50	0%	2%	23%	14%
COC(=O)[C@H](Cc1ccccc1)NC(=O)c1ccc2ccccc2n1	-5	-15%	-10%	10%	2%
COc1ccc(C(=O)N2CCCC(C(=O)N3CCN(c4ccccc4)CC3)C2)cc1 (centres undefined)	8	-24%	0%	4%	-4%
COC(=O)c1c(-c2ccccc2)c(-c2ccccc2)nn(C)c1=O	11	?	-5%	?	-3%
c1ccc2c(c1)CCN(c1nc3cc4c(cc3s1)OCCO4)C2	-58*	?	?	10µM*	?
Cc1cc(N/N=C/c2ccccc2)nc(N2CCOCC2)n1	-23	-5%	-19%	1%	0%
O=C(Nc1ccc2nc(-c3ccco3)c(-c3ccco3)nc2c1)N1CCCCCC1	?	15µM*	?	12µM*	-29%
COc1ccc(NCC(=O)N/N=C(\C)c2cc3ccccc3o2)cc1	-55*	?	-11%	?	-9%
O=C(CCC(=O)c1cccs1)NCC(c1ccc(F)cc1)N1CCOCC1 (centres undefined)	10	4%	3%	3%	3%
CC(=O)N1c2ccc(S(=O)(=O)N3CCCCC3)cc2CC1C(=O)Nc1cccc(C)c1 (centres undefined)	37	-4%	-19%	?	-2%
COc1ccc(-c2[nH]c3ccccc3c2SCCNC(=O)c2cc(OC)c(OC)c(OC)c2)cc1	.	3.7µM*	.	5.2µM*	.
O=S1(=O)C[C@H](N2CCC[C@@H]2CO)[C@@H](COCc2ccccc2)N1	7	12%	27%	0%	?
COc1ccc(NC(=O)C(c2ccnc3ccccc23)n2c(=O)c(-c3ccco3)nc3ccccc32)cc1 (centres undefined)	-4	?	-1%	?	-2%
CCOc1cccc(C2C=C(c3ccc4c(c3)OCO4)NC(c3ccccc3F)N2)c1O (centres undefined)	.	16µM*	.	11µM*	.
COc1cccc(C2=NN(C(=O)C3CC3)C(O)(C(F)(F)F)C2)c1 (centres undefined)	0	?	-3%	?	-5%
C=CCn1c(SCC#N)nc2c(c1=O)C(C)(C)Cc1ccccc1-2	0	?	-1%[9.24 µM]	-22%	-2%
COc1ccc(S(=O)(=O)NCC(=O)Nc2cccc(C)c2C)cc1OC	2	-3%	2%	-22%	5%
COc1ccccc1NC(=O)c1c(NC(=O)c2cccs2)sc2c1CCC(C(C)(C)C)C2 (centres undefined)	.	-4%	.	-6%	.
COc1ccccc1-c1nc(S(=O)(=O)c2ccccc2)c(N2CCCCC2)o1	-15	?	8%	?	13%
SMILES	IL-1B inflam inh	TDP1 cell noCPT	HT1080 IDH1KD tx	DT40 TDP1 CPT	HT1080-NT tox
CCOC(=O)C1=C(C)OC(N)=C(C#N)C1c1cc(F)ccc1F (centres undefined)	-66*	?	?	?	?
Cc1ccc(C(=O)OCC(=O)N(CC(C)C)c2c(N)n(Cc3ccccc3)c(=O)[nH]c2=O)s1	i	-9%	1%	16%	0%
Cc1cc(C)cc(N(CC(=O)NCCc2ccc(Cl)cc2)S(=O)(=O)c2c(C)noc2C)c1	.	1%	.	-3%	.
Cc1cccc(OCC(=O)Nc2ccc3c(c2)nc(CCN2CCC(C)CC2)n3C)c1	-64*	?	-16%	?	-19%
Cn1c(SCc2cccc(C#N)c2)nc2ccccc2c1=O	-50*	?	?	?	?
COc1cc(COc2ccc3c(C)c(CC(=O)O)c(=O)oc3c2C)cc(OC)c1OC	11	18%	3%	-7%	0%
CC(O)(c1cccc(F)c1)c1nc(-c2ccncc2)cs1 (centres undefined)	15	18µM*	?	15µM*	?
COc1cc(CNCCN2CCOCC2)ccc1OCc1ccc(Cl)cc1	?	?	?	18µM*	?
O=C(c1cc(S(=O)(=O)N2CCOCC2)ccc1Cl)N1CCc2ccccc2C1	8	?	1%	-30%	3%
NC(=O)C1CCN(Cc2nc3cc(Cl)ccc3c(=O)[nH]2)CC1	23	-12%	18µM*	-10%	21µM*
O=C(Nc1cccc(Cl)c1)C(Cc1ccccc1)n1cccc1 (centres undefined)	.	18µM*	.	23µM*	.
CCOc1cnn(-c2ccccc2)c(=O)c1Cl	?	16µM*	16µM*	?	?
COCCNC(=O)c1cc2c(-c3ccc(Cl)cc3)nn(C)c2s1	-12	?	-14%	?	-26%
CN1C2CCC1CC(OC(c1ccccc1)c1ccccc1)C2 (centres undefined)	?	-36%	?	?	-21%
CCC1CCC(C(=O)NC(C(=O)NCCN(CC(C)C)CC(C)C)C(C)C)CC1 (centres undefined)	.	6%	.	-1%	.
COC(=O)c1cc(OC)c(OC)cc1NC(=O)c1ccco1	-62*	?	-11%	?	-12%
COc1ccc(C(=O)N2CCC3(CC2)CN(c2ccc(-c4ccccc4)cc2)C3)cc1	.	?	.	27%	.
COc1ccc(C(CNC(=O)COc2cc(C)cc(C)c2)N2CCCCC2)cc1 (centres undefined)	.	?	.	23µM*	.
CCOc1ccc(-c2nc(S(=O)(=O)c3ccccc3)c(N3CCOCC3)o2)cc1	-8	-4%	14%	14%	12%
CC(C)(C)[C@@H]1COC(=O)[C@H](Cc2ccc(F)cc2)C/C=C\C[C@@H](CC(=O)N(CCO)Cc2ccccc2)C(=O)N1	-3	21µM*	2%	16µM*	-1%
CN(C)CCP(=O)(c1ccccc1)c1ccccc1	20	?	9%	7%	-2%

Source: PubChem
